Most compounds without a hit are left out; they make up all but 21% or so of the library.
Giardia FBPA inh: blocks Giardia fructose-bisphosphate aldolase activity; A8B2U2; purified Giardia FBPA; Potency, µM (titrated, usually from 59.6 µM), for inactives: top-dose activity, negative = inhibition, actives largely listed as inhibitors; hit rate 0.71% among 290,000; further: potency means the concentration at half of the fitted maximal effect; on the % scale 0 is the no-effect control and ±100 the full control effect; nearly all actives have a fitted effect of over 55% in size
Target sequence (A8B2U2 whole entry, looked up): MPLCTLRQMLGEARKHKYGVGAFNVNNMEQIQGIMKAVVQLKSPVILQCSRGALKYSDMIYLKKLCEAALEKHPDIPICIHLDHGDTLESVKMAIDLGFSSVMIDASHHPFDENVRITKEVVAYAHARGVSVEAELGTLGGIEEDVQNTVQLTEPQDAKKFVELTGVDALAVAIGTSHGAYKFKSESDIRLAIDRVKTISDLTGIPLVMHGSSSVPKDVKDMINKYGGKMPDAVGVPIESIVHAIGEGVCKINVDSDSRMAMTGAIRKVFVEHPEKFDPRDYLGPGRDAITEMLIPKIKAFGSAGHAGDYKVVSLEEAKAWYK
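40 nM FBPA preincubated 10 min at RT with compound (up to 57.5 uM final), then substrate plus GAPDH/TPI/NAD/arsenate coupling and diaphorase/resazurin added. Fluorescence read after 20 min at RT, 525/598 nm.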
NS1 function inh: blocks influenza NS1 protein function; Potency, µM (top dose mostly 46.1 µM), without a hit: at the highest dose activity, positive = more growth; hit rate 0.4% among 270,000; AID 2326; calls by dose curve; further: potency means the concentration at half of the fitted maximal effect; actives are rising curves; nearly all actives have a fitted effect of over 50% in size
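Growth recovery, yeast-based: influenza A NS1 expressed in S. cerevisiae causes slow growth, and suppressors are detected by OD600. The parent strain without NS1 is used as positive control.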
Pf growth 48h: P. falciparum growth inhibition at 48 hours (one generation); P. falciparum luciferase growth in erythrocytes, 48 h; Potency, µM (top dose mostly 28.7 µM), for the others: at the top dose activity change, negative = inhibition, usual class: inhibitors; hit rate 5.9% among 310,000; AID 504832; further: potency means the concentration at half of the fitted maximal effect; on the % scale 0 is the no-effect control and ±100 the full control effect
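Compounds are pin-transferred into medium, infected erythrocytes (2% hematocrit, 0.1% parasitemia final) are added, and plates sit one parasite generation at 37 C in 5% CO2. Detection reagent is then added and luminescence measured.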
Pf growth 96h: inhibits malaria parasite growth, 96 h. Potency, µM (series often up to 28.7 µM), for the others: at the highest dose activity change, negative = inhibition, actives largely listed as inhibitors. P. falciparum luciferase reporter growth, 96 h. hit rate 6.9% among 320,000; further: potency means the concentration at half of the fitted maximal effect; on the % scale 0 is the no-effect control and ±100 the full control effect
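Cell-based qHTS: luciferase-tagged P. falciparum in erythrocytes (2% hematocrit, 0.05% parasitemia final) incubated with compounds for 96 hours, 37 C, 5% CO2; luciferase detection reagent then added and luminescence measured.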
CHX counter: counter-screen hit for Shiga toxin inhibitors, cycloheximide; cell reporter, cycloheximide protein synthesis inhibition counterscreen; max response, %; hit rate 12% among 300,000; in the data active means max response mostly above about 13%, no sharp cut-off; inactive means mostly below about 14%; further: read at 38.3 µM for the half of the compounds with a filed dose; 0% is about no effect
Shiga inhibitor: inhibitors of Shiga toxin in Vero cells; Vero cells, Shiga toxin protein synthesis inhibition reporter; inhibition, % at 38.7 µM; hit rate 9.2% among 290,000; in the data active means inhibition mostly above about 28%, no sharp cut-off; inactive means mostly below about 43%; further: 0% is about no effect
Numbers without * were called inactive; u = inconclusive; x = no result given; [ ] = another dose, or the depositor's remark. Unless noted, the call rests on the fitted dose curve; in most records, active means well fitted curve in the direction sought with a large enough effect; inconclusive means small, poorly fitted or top-dose-only effect, or another doubt; inactive means no such curve, though single readings can be large; an effect the other way counts as inactive or inconclusive.

SMILES	Giardia FBPA inh	NS1 function inh	Pf growth 48h	Pf growth 96h	CHX counter	Shiga inhibitor
Cc1ccc(CN(CC(=O)NCCc2ccccc2)C(=O)c2csnn2)cc1	3.2%	-0.1%	3.6%	u	-2.9	16.0
O=C1CSC(c2cn(-c3ccccc3)nc2-c2cccs2)N1CC1CCCO1 (stereo not drawn)	-6.1%	-33.4%	11.7µM*	8.28µM*	-2.9	3.9
COC(=O)Cn1c(=NC(=O)c2ccc(S(=O)(=O)N3CCOCC3)cc2)sc2cc(S(N)(=O)=O)ccc21	2.0%	5.1%	u	u	-0.9	-13.0
Cc1nn(-c2ccccc2)c(Cl)c1C(=O)NCC(C)C	0.9%	-11.2%	2.4%	x	-0.7	1.3
Cc1ccc(C)n1-c1cccc(S(=O)(=O)N2CCOCC2)c1	0.9%	x	u	13.1µM*	10.6	7.4
COc1ccc(CCN2CCCC(CN(C)C(=O)c3cc(C)oc3C)C2)cc1 (stereo not drawn)	1.6%	-11.5%	43.7%	35.2%	68.9*	91.0*
CCC(C)(C)n1nnnc1C(c1ccccc1OC)N1CCN(C(=O)c2ccco2)CC1 (stereo not drawn)	-3.1%	-7.0%	1.85µM*	14.1%	11.2*	40.7
O=C(O)CCC/C=C\C[C@@H]1CO[C@H](C(F)(F)F)O[C@@H]1c1ccccc1O	18.4%	x	x	x	x	x
O=C(Nc1ccc(OC(F)(F)F)cc1)c1ccc2nccnc2c1	-17.6%	x	20.0%[5.75 µM]	17.9%	27.2*	79.4*
CN1CCN(CC(=O)N2c3ccccc3Sc3cc4ccccc4cc32)CC1	x	-4.1%	x	x	x	x
CN(C)/C=C(\C#N)C(=O)Nc1ccc(F)cc1	-0.5%	9.2%	83.5%	155.9%	15.7*	50.3*
O=C(NCCCN1CCOCC1)c1cc(Cl)ccc1OCc1ccccc1	x	4.6%	u	52.9%	-0.5	-12.2
CN(C)C(=O)Oc1cccc(-c2cn3cc(Cl)ccc3n2)c1	-14.0%	-11.3%	142.8%	213.3%	43.1*	57.9*
O=C(N/N=C/c1ccccc1)c1ccc(-c2ccccc2)cc1	6.6%	-1.5%	12.3%	69.0%	6.5	x
COc1ccc(NC(=O)c2ccc(-n3cncn3)c([N+](=O)[O-])c2)cc1OC	x	x	-5.3%	u	x	x
Cc1cc(C(=O)N/N=C/c2ccc[nH]2)no1	-11.8%	13.8%	13.9%	69.2%	19.9	44.7
Cc1ccc(NC(=O)CO/N=C/c2ccc(N(C)C)cc2)cc1	6.3%	-4.6%	13.3%	39.8%	10.4	-9.8
O=[N+]([O-])c1ccc(COc2cccc3cccnc23)cc1	-2.2%	-0.3%	63.7%	7.3%	67.9*	142.7*
COc1ccccc1C(C)Nc1nc(-c2cccnc2)nc2ccccc12 (stereo not drawn)	12.4%	-76.3%	13.1µM*	u	-4.0	-7.3
COCCNc1ncnc2ccc(-c3ccccc3C(F)(F)F)cc12	-7.7%	x	x	x	x	x
Cc1nc2c(C)cccn2c(=O)c1NC(=O)c1cccc2ccccc12	x	x	-12.0%	1.2%	x	x
Cc1noc(N)c1C(=O)Nc1ccc(F)cc1	2.8%	-7.3%	-9.0%	2.08µM*	17.1	-11.2
CCCn1c(-c2ccc(F)cc2)nc2c(NCCN3CCCC3)nc(C)nc21	2.7%	x	x	x	x	x
COc1ccc(CNC(=O)C[C@H]2C(=O)N(C3CCCCC3)C[C@@H]2Cc2ccccc2)cc1	2.9%	21.7%	-7.7%	11.7µM*	-3.3	11.3
O=C(NCC1CCCO1)C1CCCN1C(=O)Nc1ccc(Cl)cc1 (stereo not drawn)	1.8%	5.8%	20.2%	36.6%	-2.6	13.5
SMILES	Giardia FBPA inh	NS1 function inh	Pf growth 48h	Pf growth 96h	CHX counter	Shiga inhibitor
O=C(Nc1ccc(Cl)cc1)Nc1cccnc1	-0.2%	-48.5%	x	u	37.2*	55.4*
CCCCCCCCNC(=O)c1cccnc1SCC(=O)Nc1ccccc1OC	0.2%	4.9%	-0.3%	-7.2%	3.6	-7.0
CN(CC(O)CON=C1c2ccccc2-c2ccccc21)S(=O)(=O)c1ccc(Br)cc1 (stereo not drawn)	-6.9%	20.1%	6.57µM*	u	-0.7	-18.4
COCCN=C1OC(=O)N2C(=O)C3=C4[C@@H](C[C@H]5C(=O)N(c6ccccc6)C(=O)[C@H]5[C@H]4[C@@]12Cc1ccccc1)[C@H]1C(=O)N(c2ccccc2)C(=O)[C@H]1[C@H]3C	-0.1%	-4.5%	u	u	2.9	11.8
O=C(NCc1ccccn1)Nc1cccc(Cl)c1Cl	x	2.2%	20.5%	0.0%	59.2*	34.7
Cc1ccc(C(=O)NC(=C(Cl)Cl)S(=O)(=O)c2ccccc2)cc1	0.5%	-2.5%	0.0%	34.8%	102.9*	161.0*
COc1ccccc1N1CCN(Cc2nc(-c3ccc(F)cc3)oc2C)CC1	1.1%	-6.1%	u	u	6.4	13.6
O=C(O)CN1C(=O)/C(=C\c2ccccc2OCc2ccc(Cl)cc2Cl)SC1=S	4.7%	18.4%	104.9%	u	15.8*	38.3*
CC1(C)CN(c2ccsc2C(=O)O)C1=O	2.4%	4.3%	29.8%	7.9%	6.5	-4.6
O=C(N/N=C/C1CC=CCC1)c1cc2ccccc2cc1O (stereo not drawn)	-17.3%	u	-23.5%	u	13.3*	39.2
COc1ccccc1CCn1c(N)c(C#N)c2nc3ccccc3nc21	-15.7%	11.9%	9.28µM*	u	2.0	9.3
CCOc1cccc(CN2CCN(c3cccc(C(F)(F)F)c3)CC2)c1O	u	15.7%	2.33µM*	x	3.9	23.2
O=C(Nc1ccc(F)c(Cl)c1)Nc1csc2ccccc12	-12.3%	-5.3%	u	u	38.0*	56.7*
C=CCn1c(SCC(=O)NC2CCS(=O)(=O)C2)nnc1-c1cc2c(s1)CCC(CC)C2 (stereo not drawn)	2.3%	-8.3%	46.1%	37.1%	25.0*	62.5
Cc1cc(C=C2C(=O)CCCC2=O)c(C)n1-c1ccccc1	-12.2%	10.8%	-9.0%	-58.0%	16.1*	10.0
COc1ccc(C2=NCN(c3ccc(C)cc3)C(=S)N2)cc1	-0.6%	-8.8%	x	7.3%	36.1*	41.7
CCOC(=O)CN1CC23C=CC(O2)C(C(=O)Nc2cc(OC)ccc2OC)C3C1=O (stereo not drawn)	-7.0%	7.8%	27.5%	u	5.9	14.4
O=C(NCCCN1CCN(c2ccccc2F)CC1)C1CC(=O)N(C2CCCC2)C1 (stereo not drawn)	4.1%	5.2%	x	11.7µM*	-7.4	-6.4
CC(C)(C)OC(=O)CNC(=O)c1[nH]cnc1C(=O)N[C@@H](CCCCNC(=O)OC(C)(C)C)C(=O)OC(C)(C)C	-12.2%	-1.2%	u	u	-0.8	-6.6
COc1cc(OC)c(S(=O)(=O)NC(C)C)cc1S(=O)(=O)NC(C)C	3.8%	x	8.5%	1.7%	4.2	13.5
Cc1cc(C(=O)Cn2nc(C(=O)O)c3ccccc3c2=O)c(C)n1CCc1ccc(Cl)cc1	-7.6%	4.4%	u	-10.8%	6.5	19.8
Cc1ccc(C(C(=O)NCc2ccco2)N(CCc2ccccc2)C(=O)Cn2nnc3ccccc32)o1 (stereo not drawn)	0.6%	-47.5%	13.1µM*	x	9.0	40.4
O=[N+]([O-])c1cccnc1NCCc1ccccc1	-0.9%	-2.9%	223.9%	191.7%	36.8*	67.3*
Fc1ccc(CNC(=S)NCc2ccccc2)cc1	-0.8%	-36.8%	u	u	-1.6	7.4
CCOCC(=O)Nc1ccc(-c2cn3cccnc3n2)cc1	-1.1%	-1.1%	41.9%	u	16.1	4.6
CC1CCN(Cc2c(O)ccc3c2O/C(=C\c2ccco2)C3=O)CC1	u	8.91µM*	14.7µM*	10.4µM*	-1.2	-9.7
Cc1cc(C)cc(N(C(=O)c2csnn2)C(C(=O)NC2CCCC2)c2cccnc2)c1 (stereo not drawn)	-5.2%	1.8%	u	-3.3%	-3.3	-7.5
COc1ccc(C(C(=O)Nc2ccc(F)cc2)N(C(=O)Cn2nnc3ccccc32)C2CC2)cc1 (stereo not drawn)	1.2%	-9.9%	5.86µM*	u	-1.5	-1.5

Screening data deposited in PubChem by National Center for Advancing Translational Sciences (NCATS).
